Data taken from PubChem BioAssay (EPA / NIEHS).
Activity calls are given as the source filed them. How the source made its calls: active means hit-call score of the fitted dose curve at least 0.9, where 1 is the maximum; inactive means score below 0.9.

Assay: BSK_4H_Eotaxin3: BioMAP Diversity Plus: 4H Assay for Eotaxin 3 Biomarker Activity (AID 2283000)
Details: primary human endothelial cells (HUVEC); actives raise or lower the signal
Method: BSK_4H is a cell-based, multiplexed-readout assay that uses umbilical vein endothelium, a human vascular primary cell, with measurements taken at 24 hours after chemical dosing in a 96-well plate.BSK_4H_Eotaxin3 is an assay component measured in the BSK_4H assay. It measures Eotaxin-3 antibody related to regulation of gene expression using ELISA technology.Data from the assay component BSK_4H_Eotaxin3 was analyzed into 1 assay endpoint. This assay endpoint, BSK_4H_Eotaxin3, was analyzed with bidirectional fitting relative to DMSO as the negative control and baseline of activity. Using a type of binding reporter, gain or loss-of-signal activity can be used to understand changes in the signaling as they relate to the gene CCL26. Furthermore, this assay endpoint can be referred to as a primary readout, because this assay has produced multiple assay endpoints where this one serves a signaling function. To generalize the intended target to other relatable targets, this assay endpoint is annotated to the cytokine intended target family, where the subfamily is chemotactic factor.
The levels of cell surface (or secreted, indicated by the prefix "s") biomarker endpoints were measured by ELISA. Overt cytotoxicity to cells in confluent adherent cultures (all systems other than the BT system) was assessed by measuring total protein levels using sulforhodamine B (SRB) staining in parallel cultures at the time of biomarker measurements, indicated as SRB endpoints. For proliferation assays for adherent cell types, individual cell types are cultured at sub-confluence and relative cell numbers quantified by SRB staining at time points optimized for each system (48 h: 3C and CASM3C systems; 72 h: BT and HDF3CGF systems; 96 h: SAg system). SRB was performed by staining cells with 0.1% SRB after fixation with 10% TCA and reading wells at 560 nm.Viability and proliferation of PBMC (T cells) was quantified by Alamar Blue reduction for the SAg and BT systems. For PBMC viability (referred to as PBMC Cytotoxicity within the assay endpoint names), cells were plated (75,000/well in a 96-well plate) and then chemical samples added for 1 h before addition of activators, SEB and TSST-1 (20 ng/mL final concentration each). Cells were incubated for 90 h. Then, Alamar Blue (20 uL/well) (Invitrogen, Cat DAL1100) was added for 6 h, and the plates were read with a fluorescence microplate reader at 546/580 nm (excitation/emission). For PBMC proliferation, cells were plated and activated as above but incubated for only 16 h prior to addition of Alamar Blue. Plates were read after 6 h.

AC50, active:
Cc1ccc(-c2cc(C(F)(F)F)nn2-c2ccc(S(N)(=O)=O)cc2)cc1 31 µM
CCCCC(CC)COP(=O)(OCC(CC)CCCC)OCC(CC)CCCC (stereo not given) 20 µM
CCCCCCC(C=O)=Cc1ccccc1 36.6 µM
CC(C)OC(=O)C(C)(C)Oc1ccc(C(=O)c2ccc(Cl)cc2)cc1 32.4 µM
CCN(CC)CCOc1ccc(C(=C(Cl)c2ccccc2)c2ccccc2)cc1 12.4 µM
COC(=O)[C@H]1[C@H]2C[C@@H]3c4[nH]c5cc(OC)ccc5c4CCN3C[C@H]2C[C@@H](OC(=O)c2cc(OC)c(OC)c(OC)c2)[C@@H]1OC 25.7 µM

outcome, inactive:
Cc1cc(SC2=C(O)C[C@@](CCc3ccc(N)cc3)(C(C)C)OC2=O)c(C(C)(C)C)cc1CO
Oc1ccccc1O
CCCCCCCCCC[N+](C)(C)[O-]
O=C(Oc1ccccc1)c1cccc(C(=O)Oc2ccccc2)c1
CC(=O)O[C@]1(C(C)=O)CC[C@H]2[C@@H]3C=C(Cl)C4=CC(=O)[C@@H]5C[C@@H]5[C@]4(C)[C@H]3CC[C@@]21C
CCCCCCCCCCCCCCCCO
CO[C@@H]1COCC[C@@H]1N[C@@H]1CC[C@@](C(=O)N2CCc3ncc(C(F)(F)F)cc3C2)(C(C)C)C1
Cc1cc(Cc2ccc(N)c(C)c2)ccc1N
CS(=O)(=O)c1ccc([C@@H](C[C@H]2CCC(=O)C2)C(=O)Nc2cnccn2)cc1Cl
CCCCC(CC)COC(=O)CCCCCCCC(=O)OCC(CC)CCCC (stereo not given)
CC(C)(O)c1ccc(CNC(=O)c2cccnc2Oc2ccc(F)cc2)cc1
NCCOCCOCCN
NC1CCCCC1
CC(C)c1cccc(C(C)C)c1NC(=O)NS(=O)(=O)c1cc(C(C)(C)O)co1
CC(C)(C)c1ccccc1
C=CCCCCCCCCCCCC
CC(=O)O
C#CC(O)C(CC)CCCC (stereo not given)
O=C(O)CN(CC(=O)O)CC(=O)O
CC1=C(C)S(=O)(=O)CCS1(=O)=O
CCc1cc(C2=C(C(=O)O)N(c3ccccc3C(F)(F)F)S(=O)(=O)c3ccccc32)cc2c1OCO2
CCCCCCCCCCCCCCOS(=O)(=O)O
NC=O
O=C(O)c1cccnc1
COC(=O)CCCC(=O)OC
CN(C)CCCN(C)CCCN(C)C
O=C1c2c(O)cccc2Cc2cccc(O)c21
CCCCCCC(CCCCCCCCCCC(=O)OCC(COC(C)=O)OC(C)=O)OC(C)=O (stereo not given)
CSc1ccc(Oc2ccc(S(N)(=O)=O)cc2CN(C)C)cc1C
CC(=O)OC1CC(C)OC(C)O1 (stereo not given)
O=[Si]=O
CCCCc1nc2cccnc2n1Cc1ccc(-c2ccccc2-c2nnn[nH]2)cc1
O=C1O[C@H]([C@H](O)CO)C(O)=C1O
CC(=O)OCC(COC(C)=O)OC(C)=O
